Measurements: PubChem BioAssay AID1159580 (chemical genetic matrix, 2015)
Hit rate of the full screen: of about 5,500 compounds, about 2,000 (36%) were called active. Roughly 18% stayed inconclusive and do not appear here. Cut-off read from the data, not from the text of the source: active = normalized growth mostly below about 0.91 (no sharp cut-off); inconclusive = no clear call, values can overlap the other calls; inactive = mostly above about 0.92. The list shows a part of the results.

Experiment: chemical genetic growth profiling, strain panel (AID 1159580);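 note: tested at 20 µM; growth read once vehicle control cultures reached saturation at 30 °C; 1 = growth at the plate median or of vehicle wells; lower values mean less growth of the strain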
Conditions: growth OD
[1] = S. cerevisiae deletion strains, locus YAL013W, strain DEP1, hits give low values
[2] = S. cerevisiae deletion strains, locus YBR229C, strain ROT2, hits give low values
[3] = S. cerevisiae deletion strains, locus YCL061C, strain MRC1, hits give low values
[4] = S. cerevisiae deletion strains, locus YDL101C, strain DUN1, hits give low values
[5] = S. cerevisiae deletion strains, locus YDL134C, strain PPH21, hits give low values
[6] = S. cerevisiae deletion strains, locus YDR150W, strain NUM1, hits give low values
[7] = S. cerevisiae deletion strains, locus YEL061C, strain CIN8, hits give low values
[8] = S. cerevisiae deletion strains, locus YGR078C, strain PAC10, hits give low values
[9] = S. cerevisiae deletion strains, locus YGR229C, strain SMI1, hits give low values
[10] = S. cerevisiae deletion strains, locus YHR030C, strain SLT2, hits give low values
[11] = S. cerevisiae deletion strains, locus YHR087W, strain rtc3, hits give low values
[12] = S. cerevisiae deletion strains, locus YJL187C, strain SWE1, hits give low values
[13] = S. cerevisiae deletion strains, locus YJR043C, strain POL32, hits give low values
[14] = S. cerevisiae deletion strains, locus YJR075W, strain HOC1, hits give low values
[15] = S. cerevisiae deletion strains, locus YLR039C, strain RIC1, hits give low values
[16] = S. cerevisiae deletion strains, locus YLR058C, strain SHM2 (second series), hits give low values
[17] = S. cerevisiae deletion strains, locus YLR085C, strain ARP6, hits give low values
[18] = S. cerevisiae deletion strains, locus YLR262C, strain YPT6, hits give low values
[19] = S. cerevisiae deletion strains, locus YML094W, strain GIM5, hits give low values
[20] = S. cerevisiae deletion strains, locus YMR219W, strain ESC1, hits give low values
[21] = S. cerevisiae deletion strains, locus YNL153C, strain GIM3, hits give low values
[22] = S. cerevisiae deletion strains, locus YNL298W, strain CLA4 (second series), hits give low values
[23] = S. cerevisiae deletion strains, locus YNL322C, strain KRE1, hits give low values
[24] = S. cerevisiae deletion strains, locus YNR030W, strain Alg12, hits give low values
[25] = S. cerevisiae deletion strains, locus YOL006C, strain TOP1, hits give low values
[26] = S. cerevisiae deletion strains, locus YPL055C, strain LGE1, hits give low values
[27] = S. cerevisiae deletion strains, locus YPL241C, strain CIN2, hits give low values
[28] = S. cerevisiae deletion strains, locus YPR135W, strain CTF4, hits give low values
[29] = S. cerevisiae strains, strain wild type, hits give low values
[30] = S. cerevisiae deletion strains, locus YKL190W, strain CNB1, hits give low values
[31] = S. cerevisiae deletion strains, locus YMR263W, strain SAP30, hits give low values
[32] = S. cerevisiae deletion strains, locus YNL128W, strain TEP1, hits give low values

Measured: normalized growth

Cc1ccc(COc2ccc(C)nc2[N+](=O)[O-])cc1
inactive: [1] 0.977 | [2] 0.932 | [3] 0.946 | [4] 0.905 | [6] 0.854 | [7] 0.922 | [9] 0.958 | [11] 0.959 | [16] 0.954 | [21] 0.951 | [23] 0.972 | [26] 0.809
active: [5] 0.902 | [8] 0.918 | [10] 0.252 | [12] 0.932 | [13] 0.872 | [14] 0.857 | [15] 0.57 | [17] 0.295 | [18] 0.593 | [19] 0.855 | [20] 0.939 | [22] 0.75 | [24] 0.758 | [25] 0.593 | [27] 0.71 | [28] 0.382 | [29] 0.859

CN1CNc2c(c(=O)n(C)c(=O)n2C)C1
inactive: [1] 0.994 | [2] 0.999 | [3] 0.998 | [4] 0.974 | [6] 0.998 | [7] 0.996 | [8] 0.988 | [10] 1.04 | [11] 0.988 | [12] 1.01 | [13] 0.998 | [14] 1.02 | [30] 1.01 | [15] 1.03 | [16] 1 | [17] 0.979 | [18] 1.01 | [19] 0.974 | [20] 0.998 | [31] 1 | [32] 1 | [21] 0.983 | [22] 1.01 | [23] 0.998 | [24] 1 | [25] 1.02 | [26] 0.953 | [27] 1.07 | [28] 1.01 | [29] 1

O=C(N/N=C\c1ccccc1Cl)c1cccnc1
inactive: [1] 1.02 | [2] 1 | [4] 0.971 | [5] 1.01 | [6] 0.932 | [7] 1.03 | [8] 1 | [9] 1.01 | [10] 0.987 | [11] 1.01 | [12] 0.996 | [13] 0.995 | [14] 0.99 | [30] 1.01 | [15] 1.03 | [16] 1.01 | [17] 0.97 | [18] 1.01 | [19] 1 | [20] 1 | [31] 0.945 | [21] 1 | [22] 1 | [23] 1 | [24] 1.01 | [25] 1.03 | [26] 0.886 | [27] 0.996 | [28] 1

Cc1csc2ncnc(N/N=C\c3ccccc3Cl)c12
inactive: S. cerevisiae deletion strains, locus YAR019C, strain CDC15, hits give low values 0.959 | S. cerevisiae deletion strains, locus YBL105C, strain PKC1, hits give low values 0.96 | S. cerevisiae deletion strains, locus YBR135W, strain CKS1, hits give low values 0.968 | S. cerevisiae deletion strains, locus YBR136W, strain MEC1, hits give low values 0.962 | S. cerevisiae deletion strains, locus YBR160W, strain CDC28, hits give low values 0.954 | S. cerevisiae deletion strains, locus YDL017W, strain CDC7, hits give low values 0.97 | S. cerevisiae deletion strains, locus YDL028C, strain MPS1, hits give low values 0.968 | [4] 0.967 | S. cerevisiae deletion strains, locus YDL108W, strain KIN28, hits give low values 0.962 | S. cerevisiae deletion strains, locus YDL132W, strain cdc53, hits give low values 0.958 | S. cerevisiae deletion strains, locus YDL214C, strain PRR2, hits give low values 0.961 | S. cerevisiae deletion strains, locus YDR052C, strain DBF4, hits give low values 0.977 | S. cerevisiae deletion strains, locus YDR054C, strain cdc34, hits give low values 0.952 | S. cerevisiae deletion strains, locus YDR226W, strain ADK1, hits give low values 0.969 | S. cerevisiae deletion strains, locus YDR477W, strain SNF1, hits give low values 0.958 | S. cerevisiae deletion strains, locus YER123W, strain YCK3, hits give low values 0.931 | S. cerevisiae deletion strains, locus YER133W, strain GLC7, hits give low values 0.967 | S. cerevisiae deletion strains, locus YFL009W, strain cdc4, hits give low values 0.958 | S. cerevisiae deletion strains, locus YFL029C, strain CAK1, hits give low values 0.956 | S. cerevisiae deletion strains, locus YFR003C, strain YPI1, hits give low values 0.96 | S. cerevisiae deletion strains, locus YFR019W, strain FAB1, hits give low values 0.979 | S. cerevisiae deletion strains, locus YFR028C, strain CDC14, hits give low values 0.955 | S. cerevisiae deletion strains, locus YGR040W, strain KSS1, hits give low values 0.942 | S. cerevisiae deletion strains, locus YGR052W, strain FMP48, hits give low values 1.03 | S. cerevisiae deletion strains, locus YGR092W, strain DBF2, hits give low values 0.917 | [10] 1.01 | S. cerevisiae deletion strains, locus YHR079C, strain IRE1, hits give low values 0.997 | S. cerevisiae deletion strains, locus YHR082C, strain KSP1, hits give low values 1.05 | S. cerevisiae deletion strains, locus YHR205W, strain SCH9, hits give low values 0.968 | S. cerevisiae deletion strains, locus YIL147C, strain SLN1, hits give low values 0.968 | S. cerevisiae deletion strains, locus YJL095W, strain BCK1, hits give low values 0.994 | S. cerevisiae deletion strains, locus YJL128C, strain PBS2, hits give low values 0.946 | S. cerevisiae deletion strains, locus YJL157C, strain FAR1, hits give low values 0.947 | S. cerevisiae deletion strains, locus YJR016C, strain ILV3, hits give low values 0.956 | S. cerevisiae deletion strains, locus YJR066W, strain TOR1 (second series), hits give low values 0.918 | S. cerevisiae deletion strains, locus YJR066W, strain TOR1, hits give low values 1.05 | S. cerevisiae deletion strains, locus YKL048C, strain ELM1, hits give low values 0.976 | S. cerevisiae deletion strains, locus YKL067W, strain YNK1, hits give low values 0.947 | S. cerevisiae deletion strains, locus YKL101W, strain HSL1, hits give low values 0.951 | S. cerevisiae deletion strains, locus YKL193C, strain SDS22, hits give low values 0.957 | S. cerevisiae deletion strains, locus YKL203C, strain TOR2, hits give low values 1 | S. cerevisiae deletion strains, locus YLR113W, strain HOG1, hits give low values 0.882 | S. cerevisiae deletion strains, locus YLR133W, strain CKI1, hits give low values 0.951 | S. cerevisiae deletion strains, locus YLR403W, strain SFP1, hits give low values 0.931 | S. cerevisiae deletion strains, locus YML070W, strain DAK1, hits give low values 0.935 | S. cerevisiae deletion strains, locus YMR001C, strain CDC5, hits give low values 0.957 | S. cerevisiae deletion strains, locus YMR205C, strain PFK2 (second series), hits give low values 0.973 | S. cerevisiae deletion strains, locus YMR277W, strain FCP1, hits give low values 0.966 | S. cerevisiae deletion strains, locus YNL006W, strain LST8, hits give low values 0.973 | S. cerevisiae deletion strains, locus YNL020C, strain ARK1, hits give low values 0.958 | S. cerevisiae deletion strains, locus YNL161W, strain CBK1, hits give low values 0.956 | S. cerevisiae deletion strains, locus YNL183C, strain NPR1, hits give low values 1.02 | S. cerevisiae deletion strains, locus YNL207W, strain RIO2, hits give low values 0.965 | S. cerevisiae deletion strains, locus YNL222W, strain SSU72, hits give low values 0.961 | S. cerevisiae deletion strains, locus YNL307C, strain MCK1 (second series), hits give low values 0.962 | S. cerevisiae deletion strains, locus YOL078W, strain AVO1, hits give low values 0.957 | S. cerevisiae deletion strains, locus YOL136C, strain PFK27, hits give low values 0.942 | S. cerevisiae deletion strains, locus YOR061W, strain CKA2, hits give low values 0.973 | S. cerevisiae deletion strains, locus YOR119C, strain RIO1, hits give low values 1.01 | S. cerevisiae deletion strains, locus YOR231W, strain MKK1, hits give low values 0.927 | S. cerevisiae deletion strains, locus YOR329C, strain SCD5, hits give low values 0.96 | S. cerevisiae deletion strains, locus YPL031C, strain PHO85, hits give low values 0.959 | S. cerevisiae deletion strains, locus YPL153C, strain RAD53, hits give low values 0.944 | S. cerevisiae deletion strains, locus YPL204W, strain HRR25, hits give low values 0.936 | S. cerevisiae deletion strains, locus YPL209C, strain IPL1, hits give low values 0.949 | S. cerevisiae deletion strains, locus YPL256C, strain CLN2, hits give low values 0.901 | S. cerevisiae deletion strains, locus YPR025C, strain CCL1, hits give low values 0.968 | S. cerevisiae deletion strains, locus YPR106W, strain ISR1, hits give low values 0.955 | S. cerevisiae deletion strains, locus YPR111W, strain DBF20, hits give low values 0.943 | S. cerevisiae deletion strains, strain NNK1, hits give low values 0.959 | S. cerevisiae deletion strains, strain TSCII, hits give low values 0.957

O=C(N/N=C\c1ccccc1Cl)N/N=C\c1ccccc1Cl
inactive: [2] 0.989 | [3] 1 | [4] 0.992 | [6] 0.88 | [8] 1 | [11] 0.989 | [12] 0.987 | [13] 0.945 | [14] 0.988 | [16] 1 | [18] 0.871 | [20] 1 | [32] 0.976 | [21] 0.996 | [23] 0.977 | [25] 0.769
active: [1] 0.898 | [7] 0.834 | [10] 0.363 | [15] 0.753 | [17] 0.458 | [19] 0.773 | [31] 0.909 | [22] 0.588 | [24] 0.69 | [26] 0.765 | [27] 0.707 | [28] 0.553
